MazF activator: activators of E. coli MazEF toxin-antitoxin RNase, primary screen, biochemical, fluorescence, uHTS; Endoribonuclease toxin MazF (Escherichia coli (strain K12)), P0AE70; FAM/BHQ RNA-DNA oligo cleavage fluorescence, 5 h; activation, % at 20 µM; 0.32% of 350,000 active; AID 504720, 2011; in the data active means activation above about 50%
PriA SSB inh: inhibitors of Klebsiella pneumoniae PriA binding to SSB C-terminal tail, primary screen, biochemical, AlphaScreen. AlphaScreen SSBct-PriA binding, biotinylated peptide. AID 1272365, 2023. inhibition, % at 33 µM. 0.6% of 430,000 active. PriA–SSB C-terminal tail interaction (Klebsiella pneumoniae); in the data active means inhibition mostly above about 37%, no sharp cut-off; inactive means mostly below about 20%;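 further: plate controls were negative control peptide for no effect and reference peptide for full effect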
Autofluor counter: compound fluorescence in toxin protease inhibitor counterscreen | compound autofluorescence counterscreen, microsphere flow cytometry; active compounds read high | fluorescence intensity (no concentration beside the values) | 3.1% of 360,000 active | AID 624483; in the data active means fluorescence intensity above about 16000; inconclusive means no clear call, values can overlap the other calls
Anthrax LF prot: Bacillus anthracis LF protease inhibitors, primary screen, biochemical, multiplex microsphere, MLPCN library. Lethal factor (Bacillus anthracis), P15917. multiplex microsphere protease cleavage assay. inhibition, % at 10 µM. 0.12% of 360,000 active; further: plate controls were buffer without enzyme for full effect and enzyme alone for no effect
BoNT A protease: BoNT/A light chain protease inhibitors, primary screen, biochemical, flow cytometry, MLPCN library; Botulinum neurotoxin type A light chain protease (Clostridium botulinum A str. ATCC 3502); 0.17% of 360,000 active; inhibition, % at 10 µM; AID 588499, 2011; multiplex microsphere protease substrate cleavage; further: plate controls were buffer without enzyme for full effect and enzyme alone for no effect
BoNT F protease: BoNT/F light chain protease inhibitors, primary screen, biochemical, flow cytometry, MLPCN library; inhibition, % at 10 µM; AID 588497, 2011; 0.22% of 360,000 active; Botulinum neurotoxin type F light chain protease (Clostridium botulinum); Multiplex microsphere protease cleavage assay; in the data active means inhibition above about 35%, passing the limit was not always enough; inconclusive means no clear call, values can overlap the other calls; further: plate controls were buffer without enzyme for full effect and enzyme alone for no effect
Numbers without * were called inactive; u = inconclusive; x = no result shown. Most compounds without a hit are left out; they make up all but 3.3% or so of the library. Unless noted, no stated cut-off is given here; in the data, active means inhibition above about 30%; inconclusive means no clear call, values can overlap the other calls; inactive means below that.

SMILES	MazF activator	PriA SSB inh	Autofluor counter	Anthrax LF prot	BoNT A protease	BoNT F protease
CC1(C(=O)NC2CCCC2)CCC(=O)N1Cc1ccccc1 (configuration not stated)	11	-7	23334*	-3	u	0
O=C(CCCN1C(=O)CCC1=O)Nc1ccc(Br)cc1F	-2	-2	23503*	0	0	0
COc1ccc(-c2ccc(=O)n(Cc3nc(-c4ccccc4Cl)no3)n2)cc1	x	-15	x	x	x	x
O=[N+]([O-])c1ccc(N2CCNCC2)cc1N1CCCC1	x	62*	x	x	x	x
CCN(CC)CCN1C(=O)C(=O)C(=C(O)c2c(C)[nH]c(C(=O)OC)c2C)C1c1cccc(OC)c1 (configuration not stated)	x	-6	x	x	x	x
O=C(NNC1=NCCCCC1)c1ccccc1	-1	-8	22558*	0	2	2
CCOC(=O)c1c(-c2ccc(OC)cc2)csc1N	x	40*	x	x	x	x
CCCCC1CCC(C(=O)Nc2ccccc2)CC1 (configuration not stated)	-4	-4	16463*	-2	u	-1
COc1ccccc1NS(=O)(=O)c1ccc(NC(C)=O)cc1	-1	-9	18703*	-5	1	0
Cc1cc(NS(=O)(=O)c2ccc(NC(=O)c3oc4ccccc4c3C)cc2)no1	-10	-5	22342*	3	0	-1
CCCc1ccc(-c2cc(C(=O)NCCc3ccc(S(N)(=O)=O)cc3)c3ccccc3n2)cc1	4	-2	22125*	0	4	4
O=C(NCc1ccc2c(c1)OCO2)c1ccc(CSCc2ccc(Cl)cc2)o1	-7	-9	2468	0	-1	-8
COn1c(SCc2ccccc2)nc2ccccc2c1=O	-1	-44	5829	-2	-5	-31
Cc1ccc(S(=O)(=O)Cc2c(C)noc2C)cc1	0	-6	22977*	-10	-1	-4
O=C(c1ccc(CNS(=O)(=O)c2cccc(C(F)(F)F)c2)cc1)N1CCOCC1	-6	1	22700*	-2	u	1
Clc1ccc(Cc2ccc(Cl)nn2)c(Cl)c1	1	-16	23303*	1	0	-3
O=c1[nH]nc(CC2CCCN(S(=O)(=O)N3CCOCC3)C2)n1-c1ccccc1F (configuration not stated)	x	-1	x	x	x	x
O=C(c1ccco1)N1CCN(C(=O)c2nn3cccnc3c2Cl)CC1	-2	-9	22749*	-1	0	-1
Cc1cccn2cc(-c3cccc(NC(=O)c4ccc(N5CCCC5)nn4)c3)nc12	x	-5	x	x	x	x
O=C(O)c1ccc2c(c1)C(=O)N(Cc1ccc3c(c1)OCO3)C2=O	5	-1	23047*	-2	0	0
CSc1ccccc1-n1nnnc1SCC(=O)Nc1ccccc1C	4	-16	20932*	0	0	-1
CCOCc1nnc(NC(=O)COC)s1	1	-4	23993*	-1	-2	-4
COc1ccccc1NC(=O)NC(=O)c1ccccc1	0	-7	3738	0	5	u
CC(C)c1nnc(C2CCN(S(=O)(=O)c3ccc(F)cc3F)CC2)o1	x	-2	x	x	x	x
CCOC(=O)c1cc(CC)sc1NC(=O)C1CC(=O)NN1Cc1ccccc1 (configuration not stated)	-3	1	2989	-1	-1	-8
SMILES	MazF activator	PriA SSB inh	Autofluor counter	Anthrax LF prot	BoNT A protease	BoNT F protease
CC1CCc2c(sc(N=CN(C)C)c2C#N)C1 (configuration not stated)	x	12	x	x	x	x
CCN=C1S/C(=C\c2cn(CC)c3ccccc23)C(=O)N1CC	-7	-15	2772	-2	0	-1
Cc1ccc(C(=O)N(CN2CCCC2=O)c2ccccc2)cc1	4	6	u	-28	-19	-24
Cc1nc(N2CCC(NC(=O)CCc3c(C)n[nH]c3C)CC2)cc(C(F)(F)F)n1	x	1	x	x	x	x
CCOC(=O)C1CCN(C(=O)Cc2csc(NS(=O)(=O)c3ccc(Cl)cc3)n2)CC1	x	6	x	x	x	x
O=[N+]([O-])c1cc(CN2CCN(c3cccc(C(F)(F)F)c3)CC2)c2cccnc2c1O	3	90*	x	x	x	x
Cn1c(SCC(=O)Nc2ccc3c(c2)OCO3)nnc1C(F)(F)F	0	4	4329	-4	8	9
CCOc1ccc2c(c1)nc(SCC(=O)c1ccc(Br)s1)n2C	7	12	16282*	1	2	-1

Source: PubChem (several laboratories)
